{"source": "ChEMBL document CHEMBL4513146", "about": "“CO-ADD screening of Karazin Kharkiv National University (Ukraine) compounds”", "key": {"Staphylococcus aureus": {"system": "Staphylococcus aureus", "conditions": "Concentration 32 ug.mL-1;; ASSAY_TEST Inhibition of Bacterial Growth; detection method Absorption (OD600); MEDIA CAMHB; plate type 384well; NBS; CORNING #3640; time 18 hr"}, "Escherichia coli": {"system": "Escherichia coli", "conditions": "Concentration 32 ug.mL-1;; ASSAY_TEST Inhibition of Bacterial Growth; detection method Absorption (OD600); MEDIA CAMHB; plate type 384well; NBS; CORNING #3640; time 18 hr"}}, "note": "Measured potencies and affinities stand elsewhere.", "data": [{"smiles": "COc1ccc(-c2cc3c4nnc(SCC(=O)N(C)c5ccccc5)n4ccn3n2)cc1", "values": [{"measurement": "Inhibition", "setting": "Staphylococcus aureus", "result": -6.7, "unit": "%"}, {"measurement": "Inhibition", "setting": "Escherichia coli", "result": -0.99, "unit": "%"}]}, {"smiles": "CCOc1ccc(-n2ccn3c(SC(CC)C(=O)Nc4cc(F)ccc4F)nnc3c2=O)cc1", "note": "(stereo unspecified)", "values": [{"measurement": "Inhibition", "setting": "Staphylococcus aureus", "result": 7.7, "unit": "%"}, {"measurement": "Inhibition", "setting": "Escherichia coli", "result": -0.34, "unit": "%"}]}, {"smiles": "COc1ccc(-c2cc3c4nn(CC(=O)Nc5ccc(OC)cc5OC)c(=O)n4ccn3n2)cc1", "values": [{"measurement": "Inhibition", "setting": "Staphylococcus aureus", "result": 6.72, "unit": "%"}, {"measurement": "Inhibition", "setting": "Escherichia coli", "result": -3.4, "unit": "%"}]}, {"smiles": "Cc1nnc2c(S(=O)(=O)N(Cc3ccccc3F)c3cc(F)cc(F)c3)cccn12", "values": [{"measurement": "Inhibition", "setting": "Staphylococcus aureus", "result": -8.28, "unit": "%"}, {"measurement": "Inhibition", "setting": "Escherichia coli", "result": 2.33, "unit": "%"}]}, {"smiles": "O=C(Cn1nc2nc(Nc3ccc(F)cc3)ccn2c1=O)N1CCCC1", "values": [{"measurement": "Inhibition", "setting": "Staphylococcus aureus", "result": -4.71, "unit": "%"}, {"measurement": "Inhibition", "setting": "Escherichia coli", "result": -12.03, "unit": "%"}]}, {"smiles": "COC(=O)c1ccccc1NC(=O)Cn1nc2c3sc(N4CCCC4)nc3ncn2c1=O", "values": [{"measurement": "Inhibition", "setting": "Staphylococcus aureus", "result": 6.17, "unit": "%"}, {"measurement": "Inhibition", "setting": "Escherichia coli", "result": -6.93, "unit": "%"}]}, {"smiles": "O=C(CSc1nc2ccccc2n2c(-c3ccccc3)nnc12)Nc1ccc(Br)cc1", "values": [{"measurement": "Inhibition", "setting": "Staphylococcus aureus", "result": 12.1, "unit": "%"}, {"measurement": "Inhibition", "setting": "Escherichia coli", "result": -0.27, "unit": "%"}]}, {"smiles": "O=C(Cn1nc2nc(Nc3ccc(F)cc3)ccn2c1=O)NCc1ccc(F)cc1Cl", "values": [{"measurement": "Inhibition", "setting": "Staphylococcus aureus", "result": 7.6, "unit": "%"}, {"measurement": "Inhibition", "setting": "Escherichia coli", "result": -1.86, "unit": "%"}]}, {"smiles": "O=c1n(Cc2cccc(C(F)(F)F)c2)nc2ccc(S(=O)(=O)N3CCCCC3)cn12", "values": [{"measurement": "Inhibition", "setting": "Staphylococcus aureus", "result": 14.29, "unit": "%"}, {"measurement": "Inhibition", "setting": "Escherichia coli", "result": 0.28, "unit": "%"}]}, {"smiles": "CCc1ccccc1NC(=O)Cn1nc2cc(C)nc(Nc3ccc(F)c(C)c3)n2c1=O", "values": [{"measurement": "Inhibition", "setting": "Staphylococcus aureus", "result": -15.94, "unit": "%"}, {"measurement": "Inhibition", "setting": "Escherichia coli", "result": -1.7, "unit": "%"}]}, {"smiles": "COc1ccc(-c2cc3c4nnc(CCC(=O)NCc5cccs5)n4ccn3n2)cc1", "values": [{"measurement": "Inhibition", "setting": "Staphylococcus aureus", "result": 11.44, "unit": "%"}, {"measurement": "Inhibition", "setting": "Escherichia coli", "result": 4.51, "unit": "%"}]}, {"smiles": "O=C(Cn1nc2c(=O)n(-c3ccc(Br)cc3)ccn2c1=O)Nc1ccc(F)cc1F", "values": [{"measurement": "Inhibition", "setting": "Staphylococcus aureus", "result": 3.27, "unit": "%"}, {"measurement": "Inhibition", "setting": "Escherichia coli", "result": -0.82, "unit": "%"}]}, {"smiles": "Cc1ccc(NC(=O)CSc2nnc3c(=O)n(-c4ccc(C)c(C)c4)ccn23)c(Cl)c1", "values": [{"measurement": "Inhibition", "setting": "Staphylococcus aureus", "result": 11.19, "unit": "%"}, {"measurement": "Inhibition", "setting": "Escherichia coli", "result": -1.65, "unit": "%"}]}, {"smiles": "CCCCn1c(=O)c2sccc2n2c(=O)n(CC(=O)NC(C)C)nc12", "values": [{"measurement": "Inhibition", "setting": "Staphylococcus aureus", "result": 6.34, "unit": "%"}, {"measurement": "Inhibition", "setting": "Escherichia coli", "result": -3.44, "unit": "%"}]}, {"smiles": "CCc1nnc2c(=O)n(CC(=O)Nc3cccc(C#N)c3)c3ccccc3n12", "values": [{"measurement": "Inhibition", "setting": "Staphylococcus aureus", "result": 13.48, "unit": "%"}, {"measurement": "Inhibition", "setting": "Escherichia coli", "result": 1.69, "unit": "%"}]}, {"smiles": "CCOc1ccc(NC(=O)Cn2nc3c(N4CCCC(C)C4)nccn3c2=O)cc1", "note": "(stereo unspecified)", "values": [{"measurement": "Inhibition", "setting": "Staphylococcus aureus", "result": 4.96, "unit": "%"}, {"measurement": "Inhibition", "setting": "Escherichia coli", "result": -4.53, "unit": "%"}]}, {"smiles": "Cc1ccc(C)c(NC(=O)Cn2nc3c(N4CCCC(C)C4)nccn3c2=O)c1", "note": "(stereo unspecified)", "values": [{"measurement": "Inhibition", "setting": "Staphylococcus aureus", "result": -2.35, "unit": "%"}, {"measurement": "Inhibition", "setting": "Escherichia coli", "result": -6.19, "unit": "%"}]}, {"smiles": "CC(C)CCNC(=O)CSc1nnc2c(=O)n(Cc3ccc(F)cc3)ccn12", "values": [{"measurement": "Inhibition", "setting": "Staphylococcus aureus", "result": 8.45, "unit": "%"}, {"measurement": "Inhibition", "setting": "Escherichia coli", "result": -0.48, "unit": "%"}]}, {"smiles": "COc1cc(OC)c(NC(=O)Cn2nc3ccc(SC4CCCCC4)nn3c2=O)cc1Cl", "values": [{"measurement": "Inhibition", "setting": "Staphylococcus aureus", "result": 7.67, "unit": "%"}, {"measurement": "Inhibition", "setting": "Escherichia coli", "result": 5.95, "unit": "%"}]}, {"smiles": "COc1ccc(NC(=O)CSc2nnc3c(=O)n(-c4cccc(F)c4)ccn23)cc1OC", "values": [{"measurement": "Inhibition", "setting": "Staphylococcus aureus", "result": 3.1, "unit": "%"}, {"measurement": "Inhibition", "setting": "Escherichia coli", "result": -11.05, "unit": "%"}]}, {"smiles": "O=C(CSc1nnc2c3cc(-c4ccccc4)nn3ccn12)NCc1ccccc1Cl", "values": [{"measurement": "Inhibition", "setting": "Staphylococcus aureus", "result": -4.46, "unit": "%"}, {"measurement": "Inhibition", "setting": "Escherichia coli", "result": -7.31, "unit": "%"}]}, {"smiles": "Cc1cccc(N(C)C(=O)Cn2nc3cc(C)nc(Nc4ccc(F)c(C)c4)n3c2=O)c1", "values": [{"measurement": "Inhibition", "setting": "Staphylococcus aureus", "result": 1.96, "unit": "%"}, {"measurement": "Inhibition", "setting": "Escherichia coli", "result": -7.99, "unit": "%"}]}, {"smiles": "COc1cccc(-n2ccn3c(SCC(=O)Nc4cc(F)ccc4F)nnc3c2=O)c1", "values": [{"measurement": "Inhibition", "setting": "Staphylococcus aureus", "result": 11.04, "unit": "%"}, {"measurement": "Inhibition", "setting": "Escherichia coli", "result": -6.25, "unit": "%"}]}, {"smiles": "O=C(Cn1nc2ccc(Sc3ccccc3)nn2c1=O)Nc1ccc(Cl)cc1", "values": [{"measurement": "Inhibition", "setting": "Staphylococcus aureus", "result": 14.57, "unit": "%"}, {"measurement": "Inhibition", "setting": "Escherichia coli", "result": 0.83, "unit": "%"}]}, {"smiles": "CSc1ccc(CNC(=O)Cn2nc3c(N4CC(C)CC(C)C4)nccn3c2=O)cc1", "note": "(stereo unspecified)", "values": [{"measurement": "Inhibition", "setting": "Staphylococcus aureus", "result": 11.21, "unit": "%"}, {"measurement": "Inhibition", "setting": "Escherichia coli", "result": 0.68, "unit": "%"}]}, {"smiles": "COC(=O)c1ccc(NC(=O)Cn2nc3ccc(SCc4ccc(Cl)cc4)nn3c2=O)cc1", "values": [{"measurement": "Inhibition", "setting": "Staphylococcus aureus", "result": 18.39, "unit": "%"}, {"measurement": "Inhibition", "setting": "Escherichia coli", "result": 1.59, "unit": "%"}]}, {"smiles": "CCOC(=O)c1ccccc1NC(=O)CSc1nnc2ccc(C(=O)Nc3cccc(F)c3)cn12", "values": [{"measurement": "Inhibition", "setting": "Staphylococcus aureus", "result": 9.51, "unit": "%"}, {"measurement": "Inhibition", "setting": "Escherichia coli", "result": -2.64, "unit": "%"}]}, {"smiles": "Cc1cc(C)cc(Nc2nc(C)cc3nn(CC(=O)Nc4cc(F)cc(F)c4)c(=O)n23)c1", "values": [{"measurement": "Inhibition", "setting": "Staphylococcus aureus", "result": 7.68, "unit": "%"}, {"measurement": "Inhibition", "setting": "Escherichia coli", "result": -2.61, "unit": "%"}]}, {"smiles": "COc1ccc(NC(=O)CSc2nc3ccccc3n3c(C(C)C)nnc23)cc1Cl", "values": [{"measurement": "Inhibition", "setting": "Staphylococcus aureus", "result": -3.22, "unit": "%"}, {"measurement": "Inhibition", "setting": "Escherichia coli", "result": -5.08, "unit": "%"}]}, {"smiles": "CCOc1ccc(C(=O)CSc2nnc3c(=O)n(-c4ccc(OCC)cc4)ccn23)cc1", "values": [{"measurement": "Inhibition", "setting": "Staphylococcus aureus", "result": 18.9, "unit": "%"}, {"measurement": "Inhibition", "setting": "Escherichia coli", "result": 1.24, "unit": "%"}]}, {"smiles": "CCc1ccccc1NC(=O)CSc1nnc2c(=O)n(-c3ccccc3)ccn12", "values": [{"measurement": "Inhibition", "setting": "Staphylococcus aureus", "result": 10.95, "unit": "%"}, {"measurement": "Inhibition", "setting": "Escherichia coli", "result": -0.17, "unit": "%"}]}, {"smiles": "Cc1ccc(-n2ccn3c(=O)n(Cc4c(F)cccc4Cl)nc3c2=O)cc1C", "values": [{"measurement": "Inhibition", "setting": "Staphylococcus aureus", "result": 10.39, "unit": "%"}, {"measurement": "Inhibition", "setting": "Escherichia coli", "result": -0.86, "unit": "%"}]}, {"smiles": "COc1cccc(Oc2nccn3c(=O)n(CC(=O)Nc4ccc5c(c4)OCCO5)nc23)c1", "values": [{"measurement": "Inhibition", "setting": "Staphylococcus aureus", "result": 9.52, "unit": "%"}, {"measurement": "Inhibition", "setting": "Escherichia coli", "result": -8.9, "unit": "%"}]}]}
